ChEMBL document CHEMBL3988442, “University of Dundee, Small-Polar-MMV Screening Library” (2021)

Target: T1, Methionyl-tRNA synthetase, putative (Leishmania donovani (strain BPK282A1)) (UniProt E9BF75)
T1 sequence (whole entry): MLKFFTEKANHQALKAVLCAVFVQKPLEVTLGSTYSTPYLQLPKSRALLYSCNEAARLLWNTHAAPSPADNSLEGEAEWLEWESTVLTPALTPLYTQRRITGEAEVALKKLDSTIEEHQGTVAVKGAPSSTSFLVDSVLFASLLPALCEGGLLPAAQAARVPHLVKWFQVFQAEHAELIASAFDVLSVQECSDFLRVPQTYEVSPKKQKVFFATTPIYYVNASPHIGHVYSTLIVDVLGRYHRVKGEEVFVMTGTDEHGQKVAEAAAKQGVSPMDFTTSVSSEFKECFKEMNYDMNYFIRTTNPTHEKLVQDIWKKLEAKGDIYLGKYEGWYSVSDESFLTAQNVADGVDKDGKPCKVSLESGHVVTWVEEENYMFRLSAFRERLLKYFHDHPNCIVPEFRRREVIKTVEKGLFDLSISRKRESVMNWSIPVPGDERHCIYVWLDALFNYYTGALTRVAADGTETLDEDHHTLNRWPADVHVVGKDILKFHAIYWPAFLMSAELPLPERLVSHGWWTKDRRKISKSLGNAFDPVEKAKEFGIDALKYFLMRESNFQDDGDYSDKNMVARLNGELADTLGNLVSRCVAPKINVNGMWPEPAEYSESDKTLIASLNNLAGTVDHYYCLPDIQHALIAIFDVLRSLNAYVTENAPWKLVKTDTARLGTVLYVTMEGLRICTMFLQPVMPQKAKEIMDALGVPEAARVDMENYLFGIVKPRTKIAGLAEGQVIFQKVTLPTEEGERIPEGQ
Experiment: Leishmania donovani Methionine tRNA synthetase (LdMetRS):v7. Dose response assay
Type: functional
Design: conc 80 nM, time 150 minutes

Cc1nc(NCc2ccccn2)c2cc(C)sc2n1
PXC50 (MAX_EFFECT 3.015075377): < 4
PXC50 (MAX_EFFECT 6.633906634): < 4

Cc1nc(NCCN2CCNC2=O)c2ccsc2n1
PXC50 (MAX_EFFECT 8.533333333): < 4
PXC50 (MAX_EFFECT 11.11111111): < 4

CCCN(CCOC)c1nc(C)nc2sccc12
PXC50 (MAX_EFFECT 12.79373368): < 4
PXC50 (MAX_EFFECT 15.14360313): < 4

Cn1ncc2c(OCCO)nc(Nc3ccc(F)c(F)c3)nc21
PXC50 (MAX_EFFECT 18.30188679): < 4
PXC50 (MAX_EFFECT 21.91780822): < 4

CC(=O)N1CCC(NC(=O)c2ccc3ccc(N4CCN(S(C)(=O)=O)CC4)n3c2)CC1
PXC50 (BOTTOM 2.919824671, HILLSLOPE 1.594432626, MAX_EFFECT 67.35849057, TOP 70.74594509): 4.9
PXC50 (BOTTOM 3.112441615, HILLSLOPE 1.895765793, MAX_EFFECT 63.92694064, TOP 65.42596591): 4.95

Cc1nc(N2CCCC2)c2c3c(sc2n1)CCCC3
PXC50 (MAX_EFFECT 9.895833333): < 4
PXC50 (MAX_EFFECT 12.71929825): < 4

CCOC(=O)c1cnn(-c2nc(C)nc3sc4c(c23)CCC(C)C4)c1N (stereo not given)
PXC50 (MAX_EFFECT 8.465608466): < 4
PXC50 (MAX_EFFECT 9.066666667): < 4

Cc1nc(NC(CC(C)C)C(=O)O)c2c3c(sc2n1)CCCC3 (stereo not given)
PXC50 (MAX_EFFECT 16.83673469): < 4
PXC50 (MAX_EFFECT 16.91919192): < 4

CS(=O)(=O)N1CCN(c2ccc3ccc(C(=O)N4CCCC4)cn23)CC1
PXC50 (BOTTOM 0.156945579, HILLSLOPE 1.857683392, MAX_EFFECT 58.30188679, TOP 61.51792395): 4.86
PXC50 (BOTTOM 4.583304472, HILLSLOPE 3.359740299, MAX_EFFECT 56.16438356, TOP 53.05051886): 4.95

CCc1nc(N2CCC(C(=O)O)CC2)c2c3c(sc2n1)CCC3
PXC50 (MAX_EFFECT 11.47540984): < 4
PXC50 (MAX_EFFECT 12.29946524): < 4

CCc1cc2c(NCc3ccccn3)nc(C)nc2s1
PXC50 (MAX_EFFECT 3.194103194): < 4
PXC50 (MAX_EFFECT 6.030150754): < 4

CCN(CC)c1ccc2ccc(C(=O)NC3CCCC3)cn12
PXC50 (MAX_EFFECT 33.58778626): < 4
PXC50 (MAX_EFFECT 39.03508772): < 4

CS(=O)(=O)N1CCN(c2ccc3cnc(C(=O)NC4CCCC4)cn23)CC1
PXC50 (MAX_EFFECT 8.333333333): < 4
PXC50 (MAX_EFFECT 13.54166667): < 4

CC(=O)NCc1nnc2n1CCN(c1nc(C)nc3sccc13)CC2
PXC50 (MAX_EFFECT 6.527415144): < 4
PXC50 (MAX_EFFECT 9.921671018): < 4

COCc1nc(N(C)CC(=O)N(C)C)c2c(-c3ccccc3)csc2n1
PXC50 (MAX_EFFECT 3.778337531): < 4
PXC50 (MAX_EFFECT 3.816793893): < 4

Cc1cc(C)n(-c2nc(NCC(C)(C)O)c3c4c(sc3n2)CCCC4)n1
PXC50 (MAX_EFFECT 11.97916667): < 4
PXC50 (MAX_EFFECT 40.35087719): < 4

Cc1nc(NCC(=O)O)c2cc(-c3ccccc3)sc2n1
PXC50 (MAX_EFFECT 8.533333333): < 4
PXC50 (MAX_EFFECT 10.58201058): < 4

CN(CC1CC1)c1ccc2ccc(C(=O)NC3CCCCC3)cn12
PXC50 (BOTTOM 1.124026448, HILLSLOPE 1.465093934, MAX_EFFECT 59.86394558, TOP 70.1166241): 4.49
PXC50 (BOTTOM 5.503846383, HILLSLOPE 1.186903167, MAX_EFFECT 58.31775701, TOP 100.0): 4.05

Cc1nc(N(C)CC(=O)NC2CC2)c2c3c(sc2n1)CCC3
PXC50 (MAX_EFFECT 3.703703704): < 4
PXC50 (MAX_EFFECT 5.866666667): < 4

CC[C@H](C)[C@H](Nc1nc(C)nc2sc3c(c12)CCCC3)C(=O)O
PXC50 (MAX_EFFECT 21.80851064): < 4
PXC50 (MAX_EFFECT 23.31606218): < 4

CCN1CCN(c2nc(-c3cccnc3)nc3sc(C)cc23)CC1
PXC50 (MAX_EFFECT 2.18579235): < 4
PXC50 (MAX_EFFECT -3.20855615): < 4

Cc1nc(N2CCC(C(N)=O)CC2)c2c3c(sc2n1)CC(C)CC3 (stereo not given)
PXC50 (MAX_EFFECT 5.852417303): < 4
PXC50 (MAX_EFFECT 9.319899244): < 4

OC1CCc2cc(Cl)cc(Cl)c21 (stereo not given)
PXC50 (MAX_EFFECT 6.26349892): < 3
PXC50 (MAX_EFFECT 9.69581749): < 3

Cc1nc(NC2CCCC2)c2c3c(sc2n1)CCCC3
PXC50 (MAX_EFFECT 28.64583333): < 4
PXC50 (MAX_EFFECT 30.70175439): < 4

Cc1nc(N2CCN(c3cnccn3)CC2)c2c3c(sc2n1)CCCC3
PXC50 (MAX_EFFECT 22.45989305): < 4
PXC50 (MAX_EFFECT 25.13661202): < 4

Oc1c(Cl)cc(Cl)cc1CNc1nccs1
PXC50 (MAX_EFFECT 15.39923954): < 3
PXC50 (MAX_EFFECT 20.51835853): < 3

CN(C)C(=O)N1CCN(c2ccc3ncc(-c4ccc5onc(N)c5c4)n3n2)CC1
PXC50 (MAX_EFFECT 21.88295165): < 4
PXC50 (MAX_EFFECT 25.43859649): < 4

CC1CCc2c(sc3nc(CN4CCOCC4)nc(NCC4CC4)c23)C1 (stereo not given)
PXC50 (MAX_EFFECT 17.08542714): < 4
PXC50 (MAX_EFFECT 17.93611794): < 4

Cc1sc2nc(CN3CCOCC3)nc(NCC3CCCO3)c2c1C (stereo not given)
PXC50 (MAX_EFFECT 9.836065574): < 4
PXC50 (MAX_EFFECT 10.69518717): < 4

FC1(F)CCN(Cc2ccccn2)CC12CCN(c1cnccn1)C2 (stereo not given)
PXC50 (MAX_EFFECT 7.476635514): < 4
PXC50 (MAX_EFFECT 8.163265306): < 4
